Activity calls are given as the source filed them.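 How the source made its calls: active means clear inhibition of the enzyme's cutting of labeled DNA at one or more tested doses; inactive means response stays at baseline.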

Outcome and Potency data for two molecules are collected here from PubChem BioAssay AID504474 (National Center for Advancing Translational Sciences (NCATS), 2011).

Sequence of Tyrosyl-DNA phosphodiesterase 1 (Homo sapiens) (Q9NUW8 whole entry, looked up): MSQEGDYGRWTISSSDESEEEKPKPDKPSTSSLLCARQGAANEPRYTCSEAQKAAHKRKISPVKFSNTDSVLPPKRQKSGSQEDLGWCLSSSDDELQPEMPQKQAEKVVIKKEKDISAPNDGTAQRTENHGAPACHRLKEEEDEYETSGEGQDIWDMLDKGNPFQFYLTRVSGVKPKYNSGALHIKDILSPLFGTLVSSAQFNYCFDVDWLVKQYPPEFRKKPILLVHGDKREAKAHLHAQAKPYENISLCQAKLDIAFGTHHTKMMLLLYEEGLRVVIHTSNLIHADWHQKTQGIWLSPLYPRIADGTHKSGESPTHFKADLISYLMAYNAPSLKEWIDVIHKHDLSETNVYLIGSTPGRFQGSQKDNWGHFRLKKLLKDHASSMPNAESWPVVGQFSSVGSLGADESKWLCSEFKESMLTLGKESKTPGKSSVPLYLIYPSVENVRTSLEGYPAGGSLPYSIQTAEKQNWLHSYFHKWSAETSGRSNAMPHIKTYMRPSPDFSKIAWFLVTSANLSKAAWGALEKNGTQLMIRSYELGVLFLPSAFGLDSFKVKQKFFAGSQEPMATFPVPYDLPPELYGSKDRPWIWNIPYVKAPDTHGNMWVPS

This test has as its target Tyrosyl-DNA phosphodiesterase 1 (Homo sapiens) (UniProt Q9NUW8). Put plainly: Gel-Based Assay for Inhibitors of Tyrosyl-DNA Phosphodiesterase (TDP1): Hit Validation. As to conditions: Recombinant TDP1, 32P-DNA substrate cleavage, gel densitometry. From the text:
Assay Overview: Human tyrosyl-DNA phosphodiesterase I (Tdp1) is a rational anticancer target because this enzyme is involved in the repair of DNA lesions created by the trapping of human DNA topoisomerase I (Top1) following treatment by anticancer agents such as camptothecins. Recombinant Tdp1 was expressed and purified from E. coli in the laboratory (Anthony et al, Nucleic Acids Research, 2007, Vol. 35, 4474-4484). See below for assay protocol. This is assay was used to validate select hits from the related primary AlphaScreen assay (AID: 485290) NIH Molecular Libraries Probe Production Network [MLPCN] NIH Chemical Genomics Center [NCGC] Assay Provider: Yves Pommier and Christophe Marchand, National Cancer Institute
5'-32P-labeled DNA substrate (1 nmol/L; N14Y; 5'-[…]-pY-3') was incubated with 0.2 nmol/L recombinant Tdp1 in the absence or presence of inhibitor for 15 min at room temperature in an assay buffer containing 1X PBS, pH 7.4, 80 mmol/L KCl and 0.01% Tween-20. Reactions were terminated by the addition of 1 volume of gel loading buffer [99.5% (v/v) formamide, 5 mmol/L EDTA, 0.01% (w/v) xylene cyanol, and 0.01% (w/v) bromophenol blue]. Samples were subjected to a 16% denaturing PAGE and gels were exposed after drying to a PhosphorImager screen (GE Healthcare). […]
Regarding `O=c1c2ccccc2nc2sc(Nc3ccc(F)cc3)nn12`, the outcome was inactive. As for `O=c1c2ccccc2nc2sc(Nc3cccc(Cl)c3)nn12`, the Potency is 7.4 µM (active).
